Active and inactive are the calls of the source. The call rests on the fitted dose curve; in most records, active means well fitted inhibition curve with a large enough effect; inconclusive means small, poorly fitted or top-dose-only effect; inactive means no such curve, though single readings can be large or run the other way.
biological target: Pyruvate kinase (Leishmania mexicana) (UniProt Q27686); assay: qHTS Validation Assay for Inhibitors of Leishmania Mexicana Pyruvate Kinase (AID 945);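 further: 0% = DMSO only neutral control wells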; settings: purified L. mexicana pyruvate kinase, enzyme activity, E451W mutant enzyme; series mostly up to 57.5 µM; activity change, negative = inhibition: at the top concentration
Sequence (Q27686 2-499 E452W): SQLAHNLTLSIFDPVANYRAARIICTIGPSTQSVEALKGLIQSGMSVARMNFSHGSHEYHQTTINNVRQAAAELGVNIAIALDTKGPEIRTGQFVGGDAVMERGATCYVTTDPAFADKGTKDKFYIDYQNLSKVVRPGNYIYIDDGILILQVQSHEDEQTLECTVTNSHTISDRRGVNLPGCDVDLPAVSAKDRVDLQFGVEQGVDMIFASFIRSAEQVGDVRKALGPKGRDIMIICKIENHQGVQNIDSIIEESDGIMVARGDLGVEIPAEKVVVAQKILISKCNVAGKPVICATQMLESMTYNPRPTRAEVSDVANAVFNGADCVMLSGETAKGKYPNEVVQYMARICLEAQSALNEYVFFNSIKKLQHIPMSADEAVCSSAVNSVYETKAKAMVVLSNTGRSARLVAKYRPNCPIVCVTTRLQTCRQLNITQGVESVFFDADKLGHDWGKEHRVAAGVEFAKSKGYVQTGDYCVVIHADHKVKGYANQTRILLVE
Source text: NIH Molecular Libraries Screening Centers Network [MLSCN]
NIH Chemical Genomics Center [NCGC]
PI names: Malcom Walkinshaw, Hugh Morgan and Linda Gilmore
University of Edinburgh, Edinburgh, UK
Species of Leishmania are responsible for a wide spectrum of diseases throughout the tropics and subtropics, ranging from self-healing ulcers to highly disfiguring lesions and serious, often lethal visceral diseases, such as kala-azar. In Leishmania spp. it has been shown that both sugar uptake and gluconeogenesis are necessary to synthesize sufficient hexose-phosphate required for the production of glycoconjugates and the intracellular polysaccharide mannan which are essential for both replication and virulence of the parasites. Therefore, most of the enzymes participating in glycolysis and gluconeogenesis are expected to be essential (Naderer et al., 2006). The assay described here targets pyruvate kinase from Leishmania mexicania (LmPYK) that was obtained as a highly purified preparation from the University of Edinburgh (E451W mutant was provided). A 1536 well assay protocol was set up and validated by screening the LOPAC library in triplicate as an eight point concentration-titration series using the qHTS platform developed at the NCGC.
NCGC Assay Protocol Summary:
Three uL of substrate mix (final concentrations, 50 mM imidazole pH 7.2, 50 mM KCl, 7 mM MgCl2, 0.5 mM PEP, 0.1 mM ADP, 0.01% Tween 20, 0.05% BSA) was dispensed into white solid medium binding Greiner 1536 well plates. 23 nL of compound were delivered by a pin tool and 1 uL of enzyme mix (final concentration, 0.2 nM LmPYK, 50 mM imidazole pH 7.2, 0.05% BSA) was added. Plates were covered with stainless steel gasket-lined lids and incubated at room temperature for 1 hour. Two uL of detection and kinase stop mix (PKLight, Lonza) was added, and luminescence read by a ViewLux (Perkin Elmer) at 2 second exposure/plate using 2x binning. Controls on each plate were as follows: column 1, sixteen-point titration (1:2 dilutions) in duplicate the LmPK activator LOPAC-C8145 beginning at 57 uM final concentration; column 2, sixteen-point titration (1:2 dilutions) in duplicate activator LOPAC-S4063 beginning at 57 uM final concentration; column 3, column 4 DMSO only. Data were normalized to the neutral control (column 3).

SMILES | activity change, negative = inhibition | Potency
CCOC(=O)c1cnc2c(cnn2CC)c1NN=C(C)C | 3.78% (inactive) | 
CCCCNC(=O)NS(=O)(=O)c1ccc(C)cc1 | -7.92% (inactive) | 
O=C(O)CN(CCN(CC(=O)O)CC(=O)O)CCN(CC(=O)O)CC(=O)O | -5.14% (inactive) | 
C[C@]12CCC(=O)C=C1CC[C@@H]1[C@@H]2C(=O)C[C@@]2(C)[C@H]1CC[C@]2(O)C(=O)CO | -7.51% (inactive) | 
C[N+](C)(C)CCCCCCCCCC[N+](C)(C)C | 4.99% (inactive) | 
CC(=O)Nc1nnc(S(N)(=O)=O)s1 | 7.34% (inactive) | 
O=c1[nH]c(=O)n([C@H]2C[C@H](O)[C@@H](CO)O2)cc1Br | 6.77% (inactive) | 
CCO/C([O-])=N/c1c[n+](N2CCOCC2)no1 | -7.64% (inactive) | 
CCc1c(C)[nH]c2c1C(=O)C(CN1CCOCC1)CC2 (stereo not given) | -1.96% (inactive) | 
Cc1scc2c1N(C(=O)CN1CCN(C)CC1)c1ccccc1NC2=O | -9.16% (inactive) | 
CCN1CCc2nc(N)oc2CC1 | 8.56% (inactive) | 
C[C@]12C=CC(=O)C=C1CC[C@H]1[C@@H]3C[C@@H](O)[C@](O)(C(=O)CO)[C@@]3(C)C[C@H](O)[C@@]12F | 4.78% (inactive) | 
Cc1nc2c([nH]1)c(=O)n(C)c(=O)n2Cc1ccco1 | 5.61% (inactive) | 
NC(=O)N1c2ccccc2C=Cc2ccccc21 | 5.68% (inactive) | 
CC[N+](C)(C)c1cccc(O)c1 | -8.41% (inactive) | 
COc1cc(C(=O)OCCCN2CCCN(CCCOC(=O)c3cc(OC)c(OC)c(OC)c3)CC2)cc(OC)c1OC | -15.5% (inactive) | 
N[C@@H](COP(=O)(O)O)C(=O)O | -4.98% (inactive) | 
CCNC(=O)N1CCN(CCCC(c2ccc(F)cc2)c2ccc(F)cc2)CC1 | 5.44% (inactive) | 
Cc1nc2sccn2c(=O)c1CCN1CCC(=C(c2ccc(F)cc2)c2ccc(F)cc2)CC1 | 6.32% (inactive) | 
CN1CCN(CC(=O)N2c3ccccc3C(=O)Nc3cccnc32)CC1 | -6.03% (inactive) | 

SMILES | activity change, negative = inhibition | Potency
CCn1cc(C(=O)O)c(=O)c2cc3c(cc21)OCO3 | 6.2% (inactive) | 
FC(F)(F)c1ccccc1-n1ccnc1 | -5.97% (inactive) | 
CN1CCN(C2=Nc3ccccc3Oc3ccc(Cl)cc32)CC1 | -2.25% (inactive) | 
C#CCN(C)CCCOc1ccc(Cl)cc1Cl | -15.7% (inactive) | 
CCN(CC)CCNC(=O)c1cc(S(C)(=O)=O)ccc1OC | -7.85% (inactive) | 
CCN(CC)CCNC(=O)c1ccc(NC(C)=O)cc1 | 10.2% (inactive) | 
COc1cc(Cc2cnc(N)nc2N)cc(OC)c1OC | 3.99% (inactive) | 
O=C(O)CP(=O)(O)O | -4.97% (inactive) | 
CCCCNc1ccc(C(=O)OCCN(C)C)cc1 | 3.24% (inactive) | 
CCCCNc1c(C(=O)OCC)c(C)nc2c1cnn2CC | -8.69% (inactive) | 
CCC(=O)c1ccc2c(c1)N(CCCN(C)C)c1ccccc1S2 | 3.78% (inactive) | 
CC(=O)Oc1cc(C(C)C)c(OCCN(C)C)cc1C | 1.27% (inactive) | 
CC(C)[N+](C)(CCOC(=O)C1c2ccccc2Oc2ccccc21)C(C)C | 4.93% (inactive) | 
CCn1nc(C(=O)O)c(=O)c2cc3c(cc21)OCO3 | 2.32% (inactive) | 
NCCCNCCSP(=O)(O)O | -3.53% (inactive) | 
CCCN(CCC)CCc1cccc2c1CC(=O)N2 | 2.37% (inactive) | 
OCCN1CCN(CCCN2c3ccccc3C=Cc3ccccc32)CC1 |  | inactive
C[C@]12CCC(=O)C=C1CC[C@@H]1[C@@H]2CC[C@@]2(C)[C@H]1CC[C@]2(O)C(=O)CO | -5.25% (inactive) | 
CN/C(=C\[N+](=O)[O-])NCCSCc1ccc(CN(C)C)o1 | 10.4% (inactive) | 
c1cc(CN2CCCCC2)cc(OCCCNc2nc3ccccc3s2)c1 | -8.73% (inactive) | 

From PubChem BioAssay (NCATS)
